In ChEMBL document CHEMBL3433997, “St. Jude Leishmania screening dataset” (2016) one finds inhibition data, which are given here for 40 molecules.

Usually inhibition stands for the change of the read-out against control, counted positive when it falls.

Structures are written as SMILES.

Solute carrier family 2, facilitated glucose transporter member 1 (Homo sapiens), sequence (P11166 whole entry): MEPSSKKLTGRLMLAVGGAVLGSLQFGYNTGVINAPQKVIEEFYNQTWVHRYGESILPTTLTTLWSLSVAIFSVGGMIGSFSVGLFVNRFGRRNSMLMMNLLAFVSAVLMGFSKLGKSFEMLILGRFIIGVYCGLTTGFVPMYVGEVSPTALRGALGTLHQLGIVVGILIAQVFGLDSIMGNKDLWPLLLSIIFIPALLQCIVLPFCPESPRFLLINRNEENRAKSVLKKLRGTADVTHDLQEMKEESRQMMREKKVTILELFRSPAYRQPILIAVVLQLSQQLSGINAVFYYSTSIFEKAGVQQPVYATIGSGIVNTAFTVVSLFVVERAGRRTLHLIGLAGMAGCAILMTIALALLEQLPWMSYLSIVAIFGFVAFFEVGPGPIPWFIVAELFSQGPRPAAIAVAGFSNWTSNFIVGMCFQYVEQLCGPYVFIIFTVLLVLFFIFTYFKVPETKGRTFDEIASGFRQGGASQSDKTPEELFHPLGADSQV

The first experiment has as its target Solute carrier family 2, facilitated glucose transporter member 1 (Homo sapiens) (UniProt P11166). Put plainly: ST_JUDE_LEISH: Cytotoxicity at 2uM final concentration against transgenic Leishmania Mexicana promastigotes LmGLUT1 that are glucose transport deficient and complemented with the human glucose transporter GLUT1. Activity is measured by DNA content using SYBR green in vitro. Format: functional.
On to `CCNc1cc(C(=O)N[C@@H](Cc2ccccc2)[C@H](O)CNC(C)(C)Cc2ccccc2)cc(N2CCCC2=O)c1`, for which the inhibition came to 3.58%.

Regarding `CCOC(=O)N1CCN(CCCNc2c3ccc(Cl)cc3nc3ccc(OC)cc23)CC1`, the inhibition was 4.11%.

With `CO/C(=C\C=C\c1cc2cc(Cl)c(Cl)cc2[nH]1)C(=O)NCCCN1CCN(c2ccc(OC)cc2)CC1`, the inhibition stood at 2.11%.

Regarding `CCC(C)CN1CCN(c2ccc(NC(=O)c3cccs3)cc2)C(C)C1` (stereo not given), the inhibition amounted to 8.34%.

As for `CC(C)(C)c1ccc2[nH]c(-c3ccc(C(=O)NCCCc4ccccc4)cc3)nc2c1`, the inhibition turned out to be 2.42%.

Consider `CN1CCN(c2ncnc3ccc(NC(=O)Nc4ccc(Cl)c(Cl)c4)cc23)CC1`, for which the inhibition was 5%.

For the molecule `CCCCCCCCCCNCC(O)c1ccc(O)c(C(=O)OC)c1` (stereo not given), the inhibition was -0.21%.

As to `C[C@H](NC(=O)[C@H](CCCCNC(=O)OC(C)(C)C)NC(=O)OC(C)(C)c1ccc(-c2ccccc2)cc1)C(=O)OCc1ccccc1`, the inhibition worked out at 3.8%.

Take `CC(C)(C)c1ccc(NC(=O)c2cccc(CN3CCCN(CC4CCCCC4)CC3)c2)cc1`: the inhibition was found to be 3.24%.

As for `Brc1cc(CNCCCNc2nc3ccccc3[nH]2)sc1Br`, the inhibition worked out at 6.22%.

On to `O=C(NCCCCCN1CCC(c2c[nH]c3ccccc23)CC1)Nc1ccc(Cl)c(Cl)c1`, for which the inhibition is -1%.

As to `COc1cc(Cc2cnc(N)nc2N)ccc1Oc1ccc(N)cc1`, the inhibition is 1.44%.

`Cc1cc(Cl)ccc1OC(C)C(=O)N1CCc2ccccc21` (stereo not given): the inhibition is -3.17%.

With `CCC1N=C(N)N=C(N)N1OCc1cccc2ccccc12` (stereo not given), the inhibition stood at 1.74%.

As for `CC1CCCCN1Cc1cccc(-c2c[nH]c3nc(NC4CCCC4)ncc23)c1` (stereo not given), the inhibition worked out at 10.8%.

On to `N#Cc1cccc(-c2ccc(C(=O)Nc3ccc4c(c3)CCN(C3CCC3)CC4)cn2)c1`, for which the inhibition was 7.62%.

As for `Cc1ccc(Cn2nc(N3CCNCC3)ccc2=O)cc1NC(=O)Nc1ccc(-c2ccccc2)cc1`, the inhibition was found to be 1.5%.

Turning to `Cc1ccccc1Nc1nc(NCCCO)c2ccccc2n1`, the inhibition worked out at 13.6%.

For `Oc1ccc(CCNCc2ccc(OCc3ccccc3)c(OCc3ccccc3)c2)cc1`, the inhibition was determined as 75%.

As for `CCCCOC(=O)c1ccc(NC(=O)Nc2ccc(Cn3ncc(N4CCCNCC4)c(Cl)c3=O)cc2)cc1`, the inhibition came to 9.01%.

For the molecule `COc1ccc(Nc2nc(NCc3cccc(NS(C)(=O)=O)c3)cc(-c3ccc(OC)cc3)n2)cc1`, the inhibition worked out at 4.4%.

Regarding `COc1cc2c(c(Cl)c1OC)CCN(Cc1ccccc1)CC2c1ccc(NC(=O)C(F)(F)F)cc1` (stereo not given), the inhibition worked out at 3.91%.

In the case of `Clc1ccc2c(NCCCCCCCCNc3ccnc4cc(Cl)ccc34)ccnc2c1`, the inhibition amounted to 2.99%.

With `CC(C)Cc1cn(-c2nc(-c3nc4ccccc4[nH]3)cs2)c2ccncc12`, the inhibition amounted to 4.69%.

Take `O=[N+]([O-])c1ccc(N2CCCN(C(=S)Nc3ccc(F)cc3Br)CC2)nc1`: the inhibition came out at 1.6%.

Turning to `Fc1cc(Cl)ccc1Nc1ccnc2cc(-c3scnc3CNCCN3CCOCC3)ccc12`, the inhibition came out at 2.02%.

For the molecule `COc1ccc(OCCCCON2C(=N)N=C(N)NC2(C)C)cc1`, the inhibition came to 3.18%.

Turning to `CN(C)S(=O)(=O)c1cc(-c2ccc3nccc(-c4cccc(S(N)(=O)=O)c4)c3c2)cnc1N`, the inhibition is 8.3%.

`c1ccc(-c2cccc(-c3ccccn3)n2)nc1`: the inhibition stood at 3.92%.

`COc1ccc(NC(=O)CSc2nc(-c3ccccc3Cl)ns2)cc1`: the inhibition came to 1.15%.

Regarding `CCCCCC(C)N/C(=N/c1ccccc1Br)Nc1ccc([N+](=O)[O-])cc1O` (stereo not given), the inhibition was 1.52%.

Turning to `N#Cc1cc([N+](=O)[O-])ccc1-n1nc(-c2cccc(Cl)c2)n(CC2CCCO2)c1=S` (stereo not given), the inhibition was 2.07%.

With `Cc1cccc2nc(-c3cccc(-c4ccc(NC(=O)Cc5c[nH]cn5)cc4)c3)[nH]c12`, the inhibition was -1.66%.

Consider `CN1CC[C@@H](Oc2cc(Nc3nc(-c4ccc(C#N)cc4)cs3)ccc2Cl)C1`, for which the inhibition worked out at 5.3%.

For `CCN(CC)c1ccc(C(c2ccc(N(CC)CC)cc2)c2cccc([N+](=O)[O-])c2)cc1`, the inhibition turned out to be 15.2%.

On to `COc1ccc2c(c1C1CCN(CCCCNC(=O)c3ccc(NC(=O)c4ccc(Cl)cc4)cc3)CC1)CCCC2`, for which the inhibition is -1.16%.

As for `Nc1nc(N)c2c(ccc3nn(C4CCCC4)cc32)n1`, the inhibition was 10.1%.

`N#Cc1ccc(Cn2ccc3c4c(N)nc(N)nc4ccc32)cc1`: the inhibition stood at 82.6%.

As to `O=c1nc(NCCCCCN2CCC(c3c[nH]c4ccccc34)CC2)[nH]cc1Cc1ccc(Cl)c(Cl)c1`, the inhibition turned out to be 2.65%.

Consider `O=C1COc2cc(Cl)c(CNC3CCN(CCc4ccnc5c(F)cc(F)cc45)CC3)nc2N1`, for which the inhibition amounted to 2.1%.

In a further experiment the target is Hexose transporter 1 (Plasmodium falciparum) (UniProt O97467). Put plainly: ST_JUDE_LEISH: Cytotoxicity at 2uM final concentration against transgenic Leishmania Mexicana promastigotes LmPfHT that are glucose transport deficient and complemented with the Plasmodium falciparum hexose transporter. Activity is measured by DNA content using SYBR green in vitro. Format: functional.
On to `CCNc1cc(C(=O)N[C@@H](Cc2ccccc2)[C@H](O)CNC(C)(C)Cc2ccccc2)cc(N2CCCC2=O)c1`, for which the inhibition was determined as 0.61%.

Take `CCOC(=O)N1CCN(CCCNc2c3ccc(Cl)cc3nc3ccc(OC)cc23)CC1`: the inhibition turned out to be 3.33%.

On to `CO/C(=C\C=C\c1cc2cc(Cl)c(Cl)cc2[nH]1)C(=O)NCCCN1CCN(c2ccc(OC)cc2)CC1`, for which the inhibition was 2.47%.

In the case of `CCC(C)CN1CCN(c2ccc(NC(=O)c3cccs3)cc2)C(C)C1` (stereo not given), the inhibition amounted to 9.28%.

As for `CC(C)(C)c1ccc2[nH]c(-c3ccc(C(=O)NCCCc4ccccc4)cc3)nc2c1`, the inhibition worked out at 2.97%.

For the molecule `CN1CCN(c2ncnc3ccc(NC(=O)Nc4ccc(Cl)c(Cl)c4)cc23)CC1`, the inhibition was determined as 2.35%.

For the molecule `CCCCCCCCCCNCC(O)c1ccc(O)c(C(=O)OC)c1` (stereo not given), the inhibition was determined as 1.42%.

In the case of `C[C@H](NC(=O)[C@H](CCCCNC(=O)OC(C)(C)C)NC(=O)OC(C)(C)c1ccc(-c2ccccc2)cc1)C(=O)OCc1ccccc1`, the inhibition turned out to be 3.27%.

As for `CC(C)(C)c1ccc(NC(=O)c2cccc(CN3CCCN(CC4CCCCC4)CC3)c2)cc1`, the inhibition came out at 1.77%.

On to `Brc1cc(CNCCCNc2nc3ccccc3[nH]2)sc1Br`, for which the inhibition amounted to 9.1%.

As to `O=C(NCCCCCN1CCC(c2c[nH]c3ccccc23)CC1)Nc1ccc(Cl)c(Cl)c1`, the inhibition was -1.05%.

For the molecule `COc1cc(Cc2cnc(N)nc2N)ccc1Oc1ccc(N)cc1`, the inhibition was 0.48%.

For `Cc1cc(Cl)ccc1OC(C)C(=O)N1CCc2ccccc21` (stereo not given), the inhibition is 0.81%.

With `CCC1N=C(N)N=C(N)N1OCc1cccc2ccccc12` (stereo not given), the inhibition was 0.62%.

For `CC1CCCCN1Cc1cccc(-c2c[nH]c3nc(NC4CCCC4)ncc23)c1` (stereo not given), the inhibition turned out to be 6.53%.

With `N#Cc1cccc(-c2ccc(C(=O)Nc3ccc4c(c3)CCN(C3CCC3)CC4)cn2)c1`, the inhibition worked out at 4.8%.

Consider `Cc1ccc(Cn2nc(N3CCNCC3)ccc2=O)cc1NC(=O)Nc1ccc(-c2ccccc2)cc1`, for which the inhibition stood at 2.27%.

`Cc1ccccc1Nc1nc(NCCCO)c2ccccc2n1`: the inhibition turned out to be 12.5%.

Take `Oc1ccc(CCNCc2ccc(OCc3ccccc3)c(OCc3ccccc3)c2)cc1`: the inhibition worked out at 76.6%.

As for `CCCCOC(=O)c1ccc(NC(=O)Nc2ccc(Cn3ncc(N4CCCNCC4)c(Cl)c3=O)cc2)cc1`, the inhibition is 10.1%.

Regarding `COc1ccc(Nc2nc(NCc3cccc(NS(C)(=O)=O)c3)cc(-c3ccc(OC)cc3)n2)cc1`, the inhibition stood at 5.23%.

On to `COc1cc2c(c(Cl)c1OC)CCN(Cc1ccccc1)CC2c1ccc(NC(=O)C(F)(F)F)cc1` (stereo not given), for which the inhibition amounted to 2.68%.

`Clc1ccc2c(NCCCCCCCCNc3ccnc4cc(Cl)ccc34)ccnc2c1`: the inhibition was 1.53%.

`CC(C)Cc1cn(-c2nc(-c3nc4ccccc4[nH]3)cs2)c2ccncc12`: the inhibition is 6.3%.

As for `O=[N+]([O-])c1ccc(N2CCCN(C(=S)Nc3ccc(F)cc3Br)CC2)nc1`, the inhibition is -0.77%.

On to `Fc1cc(Cl)ccc1Nc1ccnc2cc(-c3scnc3CNCCN3CCOCC3)ccc12`, for which the inhibition is 1.16%.

In the case of `COc1ccc(OCCCCON2C(=N)N=C(N)NC2(C)C)cc1`, the inhibition was 1.29%.

`CN(C)S(=O)(=O)c1cc(-c2ccc3nccc(-c4cccc(S(N)(=O)=O)c4)c3c2)cnc1N`: the inhibition amounted to 7.26%.

In the case of `c1ccc(-c2cccc(-c3ccccn3)n2)nc1`, the inhibition was 2.46%.

In the case of `COc1ccc(NC(=O)CSc2nc(-c3ccccc3Cl)ns2)cc1`, the inhibition is -1.47%.

For the molecule `CCCCCC(C)N/C(=N/c1ccccc1Br)Nc1ccc([N+](=O)[O-])cc1O` (stereo not given), the inhibition is 1.7%.

As to `N#Cc1cc([N+](=O)[O-])ccc1-n1nc(-c2cccc(Cl)c2)n(CC2CCCO2)c1=S` (stereo not given), the inhibition worked out at 1.3%.

Turning to `Cc1cccc2nc(-c3cccc(-c4ccc(NC(=O)Cc5c[nH]cn5)cc4)c3)[nH]c12`, the inhibition is -0.73%.

`CN1CC[C@@H](Oc2cc(Nc3nc(-c4ccc(C#N)cc4)cs3)ccc2Cl)C1`: the inhibition came out at 5.47%.

Take `CCN(CC)c1ccc(C(c2ccc(N(CC)CC)cc2)c2cccc([N+](=O)[O-])c2)cc1`: the inhibition turned out to be 13.8%.

As to `COc1ccc2c(c1C1CCN(CCCCNC(=O)c3ccc(NC(=O)c4ccc(Cl)cc4)cc3)CC1)CCCC2`, the inhibition is -1.03%.

For the molecule `Nc1nc(N)c2c(ccc3nn(C4CCCC4)cc32)n1`, the inhibition was 9.8%.

With `N#Cc1ccc(Cn2ccc3c4c(N)nc(N)nc4ccc32)cc1`, the inhibition was determined as 84.2%.

`O=c1nc(NCCCCCN2CCC(c3c[nH]c4ccccc34)CC2)[nH]cc1Cc1ccc(Cl)c(Cl)c1`: the inhibition was found to be 2.12%.

`O=C1COc2cc(Cl)c(CNC3CCN(CCc4ccnc5c(F)cc(F)cc45)CC3)nc2N1`: the inhibition is 2.94%.
